Growth data for 8 compounds are collected here from PubChem BioAssay (NCI).

SMILES strings stand for the structures. Compounds without any hit were thinned out: in the full panel of roughly 83,000, 20% have a hit.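 Percent growth is the endpoint: 0 to 100 indicates growth inhibition (40 means 60% inhibition), 0 means no net growth, and negative values indicate cell death.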 Values without a mark were called inactive. Active and inactive are the calls of the source. How the source made its calls: active means growth percent below 10; inactive means the rest.

Holding throughout (experiment): NCI-60 one-dose screen, 48 h (100 = growth as untreated, 0 = no growth, -100 = all killed)
Common to all, as to details: 10 µM unless noted

The subject of assay [1] is NCI-H23 lung.
Assay [2] concerns NCI-H226 lung.
Assay [3] concerns NCI-H322M lung.
For assay [4], the system named is HOP-62 NSCLC.
The test system of assay [5] is NCI-H460 lung.
Assay [6] deals with HOP-92 NSCLC.
The subject of assay [7] is NCI-H522 lung.
In assay [8] the test system is A549/ATCC NSCLC.
Assay [9] deals with 786-0 renal.
The test system of assay [10] is COLO 205 colon.
The subject of assay [11] is DU-145 prostate.
The subject of assay [12] is K-562 leukemia.
Assay [13] concerns MALME-3M melanoma.
Assay [14] relates to MDA-MB-231 breast.
For assay [15], the system named is RXF 393 renal.
Assay [16] concerns SF-268 CNS.
Assay [17] relates to SF-295 CNS.
Assay [18] has as its system SF-539 CNS.
The test system of assay [19] is UACC-257 melanoma.
The subject of assay [20] is M14 melanoma.

Turning to `CCOC(=O)C1=C(C)n2nc(CC#N)c(C#N)c2NC1c1ccc(Cl)cc1` (stereo not given), the growth in assay [1] was 86.3%; in assay [2], 81.8%; in [3], 91.7%; in assay [4], 91.5%; in [5], 105%; in [6] it was 90%. In addition, the growth was 95.4% in assay [7]; 104% in assay [8]; 106% in assay [9]; 103% in assay [10]; 97.2% in assay [11]; 115% in assay [12]. Moreover, the growth in assay [13] is 87.4%; in [14], 88.8%; in [15], 100%; in assay [16], 87.3%; in [17], 102%; in assay [18], 96.8%. Further, the growth was 114% in assay [19] and 91.2% in assay [20].

For `Cc1nc2sc(C(=O)Nc3cccc(Cl)c3C)c(N)c2cc1C(C)O` (stereo not given), the growth is 32.6% in assay [1]; 95.8% in assay [2]; 55.6% in assay [3]; 25.5% in assay [4]; 11.1% in assay [5]; 43.2% in assay [6]. Besides, the growth in assay [7] is -24.9% (active); in assay [8] it was 24.7%; in assay [9], 35.6%; in [10], -4.18% (active); in assay [11], 20%; in assay [12] it was 7.36% (active). In addition, the growth in [13] is 71%; in assay [14], 47.5%; in assay [15], 3.16% (active); in assay [16], 47.9%; in assay [17], 15%; in [18] it was -12.5% (active). Besides, the values for the growth in assay [19] and in assay [20] were 46.9% and 23.4%, respectively.

Turning to `Cc1nccc2c3ccc(OCc4cn(-c5ccc(Cl)cc5)nn4)cc3n(CC(C)C)c12`, the growth was 14.1% in assay [1]; 42% in [2]; 66.1% in [3]; 35.6% in assay [4]; 17% in assay [5]; 8.37% (active) in assay [6]. Besides, the growth is 1.04% (active) in [7]; 30.7% in [8]; 2.68% (active) in assay [9]; -22.6% (active) in assay [10]; 54.1% in [11]; 8.22% (active) in assay [12]. Further, the growth in assay [13] was 0.392% (active); in assay [14], 27.8%; in [15], 0.754% (active); in assay [16], 57.3%; in [17], 15.4%; in [18] it was 22.2%. Also, the growth is 4.16% (active) in assay [19] and 23.2% in assay [20].

In the case of `O=C(Nc1ccccc1)NS(=O)(=O)c1c[nH]c(=S)[nH]c1=O`, the growth in assay [1] was 92.3%; in [2], 105%; in assay [3] it was 104%; in assay [4], 72.4%; in assay [5], 106%; in assay [6] it was 115%. The growth in assay [7] is 60.7%; in assay [8], 80.7%; in assay [9] it was 95.7%; in assay [10], 96.5%; in assay [11], 105%; in assay [12], 103%. Further, the growth in assay [13] is 100%; in assay [14], 105%; in [15], 127%; in assay [16], 97.1%; in assay [17], 97.8%; in assay [18], 99.8%. Further, the results for the growth in [19] and in assay [20] were 92.5% and 104%, respectively.

With `CCOCCc1c(O)nc(SC)[nH]c1=O`, the growth is 91.9% in assay [1]; 92% in assay [2]; 111% in assay [3]; 93.3% in assay [4]; 107% in [5]; 99.1% in [6]. Further, the growth in assay [7] was 94.7%; in assay [8], 103%; in assay [9] it was 103%; in assay [10], 105%; in assay [11] it was 107%; in assay [12], 112%. For the same compound, the growth in [13] was 130%; in [14] it was 111%; in assay [15] it was 161%; in [16], 116%; in assay [17], 113%; in assay [18], 93.7%. Besides, the values for the growth in assay [19] and in assay [20] were 23.9% and 98.9%, respectively.

Turning to `CSc1cccc(NC(=O)Nc2nc3c(C)cccc3s2)c1`, the growth in [1] was 90.2%; in assay [2], 83.2%; in assay [3] it was 102%; in [4], 87.4%; in [5], 97.6%; in [6] it was 86.6%. Besides, the growth in assay [7] was 77.6%; in [8], 95.1%; in [9], 96.2%; in assay [10], 120%; in assay [11], 114%; in assay [12], 89.8%. Also, the growth in assay [13] was 93.5%; in [14], 116%; in assay [15], 104%; in assay [16], 104%; in [17], 97.3%; in assay [18], 89.3%. For the same compound, the values for the growth in assay [19] and in [20] were 98.7% and 98%, respectively.

Consider `C[C@H](Oc1cc(-c2cnn(C3CCNCC3)c2)cnc1N)c1c(Cl)ccc(F)c1Cl`, for which the growth was 71.6% in [1]; 109% in assay [2]; 75.2% in assay [3]; 66.5% in assay [4]; 57.9% in assay [5]; 41.1% in [6]. The growth in assay [7] is 73.1%; in [8], 72%; in assay [9], 49.2%; in assay [10], 46.3%; in [11] it was 77.8%; in assay [12], 5.27% (active). For the same compound, the growth was -38% (active) in assay [13]; 52.2% in assay [14]; 31.6% in [15]; 59% in assay [16]; 49.7% in assay [17]; 68.3% in assay [18]. The values for the growth in assay [19] and in assay [20] were -45% (active) and -51.9% (active), respectively.

`O=c1[nH]c2ccccc2cc1-c1nc2ccncc2[nH]1`: the growth was 85% in assay [1]; 79.6% in [2]; 110% in assay [3]; 101% in [4]; 62.4% in assay [5]; 64.3% in [6]. In addition, the growth in assay [7] is 90.7%; in [8], 90.4%; in assay [9], 88.6%; in assay [10], 83.3%; in [11], 78.8%; in assay [12], 79.1%. In addition, the growth in [13] is 113%; in assay [14], 98.3%; in assay [15], 72.5%; in [16], 96.6%; in assay [17], 78.1%; in assay [18], 79.1%. Moreover, the growth in [19] was 111%; in assay [20] it was 87.3%.
